Molecular target: T1, USP38, Q8NB14
T1 chain: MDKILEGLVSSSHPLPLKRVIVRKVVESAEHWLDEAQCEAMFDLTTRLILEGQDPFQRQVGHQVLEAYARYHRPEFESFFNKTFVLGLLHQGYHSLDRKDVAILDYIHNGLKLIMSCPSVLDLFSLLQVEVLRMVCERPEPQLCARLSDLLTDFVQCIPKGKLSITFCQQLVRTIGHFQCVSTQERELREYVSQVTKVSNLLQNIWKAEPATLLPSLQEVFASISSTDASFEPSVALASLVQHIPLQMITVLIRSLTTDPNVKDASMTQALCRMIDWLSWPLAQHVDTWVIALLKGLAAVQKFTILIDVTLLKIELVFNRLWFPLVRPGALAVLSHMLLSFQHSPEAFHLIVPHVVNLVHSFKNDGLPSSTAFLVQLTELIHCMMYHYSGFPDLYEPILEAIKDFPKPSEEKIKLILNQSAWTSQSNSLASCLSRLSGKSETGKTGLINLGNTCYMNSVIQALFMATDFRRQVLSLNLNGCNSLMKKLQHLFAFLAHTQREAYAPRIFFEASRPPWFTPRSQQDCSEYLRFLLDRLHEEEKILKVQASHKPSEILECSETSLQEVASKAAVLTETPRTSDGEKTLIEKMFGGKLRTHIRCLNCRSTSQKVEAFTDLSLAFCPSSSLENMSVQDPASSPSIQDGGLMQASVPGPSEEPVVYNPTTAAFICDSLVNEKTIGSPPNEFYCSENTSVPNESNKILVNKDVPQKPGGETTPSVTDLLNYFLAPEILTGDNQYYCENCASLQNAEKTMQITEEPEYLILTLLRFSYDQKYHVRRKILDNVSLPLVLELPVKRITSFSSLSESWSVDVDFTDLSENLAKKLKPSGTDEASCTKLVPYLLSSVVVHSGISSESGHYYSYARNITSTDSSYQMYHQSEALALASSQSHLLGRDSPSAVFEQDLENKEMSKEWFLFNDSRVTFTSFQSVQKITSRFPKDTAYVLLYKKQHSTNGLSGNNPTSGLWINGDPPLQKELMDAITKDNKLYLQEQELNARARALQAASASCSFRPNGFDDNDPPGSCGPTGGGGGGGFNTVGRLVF
Experiment: median log2 fold change of GCK-ALFA target abundance (FLAG IP / Myc IP barcode read proportion) (log2 ratio); each designed protein is fused to an ALFA-tag nanobody in HEK293 cells to bring the named protein to FLAG-tagged glucokinase (GCK); Myc marks an untargeted standard; higher = target protein stabilised (more abundant)
Settings: target protein: 3xFLAG-MCP-GCK-ALFA reporter; HEK293 landing pad (RPLP)
Procedure, shortened: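 Binders fused to an ALFA nanobody were recombined as a library into HEK293 landing-pad cells, which were induced with 2 μg mL^−1 doxycycline and then transfected to express a FLAG-tagged target and a Myc-tagged standard. After 48 h, circular RNA barcodes recovered by anti-FLAG and anti-Myc immunoprecipitation of lysates were reverse transcribed, amplified and sequenced. Each binder's target abundance is the median log2 ratio of FLAG to Myc barcode read proportions, from barcodes present at ≥10^−7 in both replicates, binders carrying ≥3 barcodes per replicate, a 10^−6 pseudocount and pooled replicates.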

Row | Binder | median log2 fold change
1 | usp_38_diff_out_17_125_212 (protein) MFEELKKKIEELLEEARRLVEEAERALAAGAPTAEVRRLLDQAADALGQLAVELRKLREESKDKAQAAKVIKEATKEANELIDRLTELETRVFLREAEAA | -1.04
2 | usp_38_diff_out_17_125_215 (protein) SDEELKKEIEKKLKEAEELLKEAEKALEAGAPAEEVEKLLDAAADALGQLAVLLRELREKSKDKAQAAKFIKKATEEANKLIDRYTELAERNFLRVAEEQ | -0.432
3 | usp_38_diff_out_16_37_205 (protein) GEELLEEFRRFMEEAEREARRLAEEARELAEKGADIEEIERVLEELERLLDEVVERTTEVLEAVPEHADEILAEYDRAATTLAEAGKEIREKLREAKEKE | -0.436
4 | usp_38_diff_out_17_125_217 (protein) SSEELKEEIEKALKEAEELLKKAKELLEAGAPFEEIMAALDKAADALGKLAVLLRKLREESEDPAQAAKFIKEATKRADELIDEYTKLATEAFQREADAA | -0.0349
5 | usp_38_diff_out_16_37_210 (protein) GEEVLKEFKEFMEKAIEEAKKLAEEAKKLAKEGADIEELKKLKEELEKLIDEAVEKTTEALEKVPEKIEEIFAEFDKFADEAAKAGKEIDKAIKEAKKKK | -0.522
6 | usp_38_diff_out_16_37_208 (protein) AEAKLAEFAAFMERAIEEARRLAEEARRLAEEGAPVEEIERLLEELRRLLDEVVERTTEVLEEVPEHADEILALYDRAATEIAEAGQEIREELRRRREEE | -0.00395
7 | usp_38_diff_out_16_37_209 (protein) AEKVLEEFKKFMEEAIKRAEEIGRRARELEEEGADLEELERLLEELERLLDEAVKRLTEALEKVPEKIEELFAIYDEFADAAARAGAIIREAIRRARERA | 0.0185
8 | usp_38_diff_out_16_37_211 (protein) MEEEIEKARKEMEEHLEKALELAERALKLVEEGASEAEIEKAMQEATDALLKAGRAAAELIHLDPSLEDEVVARYDEVATRVAALLREVQEALRARRAAE | 0.0682
9 | usp_38_diff_out_17_125_216 (protein) SDEELKEKAEELLKKAEELLKEAEKLLEEGAPAEEVEKKLDEAADALGQLAVTLRELREKSEDKAQAAKFIKELTKKANELIDRYTELATANFQRVADAQ | -0.484
10 | usp_38_diff_out_16_37_207 (protein) GEEKLKEFKKFMEEAMKKAKKLAEEAKKLAKEGKDKKEIEKLQKELDKLLDEVNEKTTEVLEEVPEKADEILAEYDKAATTIAEAGATIRAELRKARAAE | 0.0801
11 | usp_38_diff_out_17_125_219 (protein) SDADLEAEAKALLAEAKALLKEAEKLLKEGAPFEEIRKKLDAAADKLGQLAVTLQQLRDKSKDKAQAAKFIKEMTAEANKLIDEYTKLATEAFLREAEEA | -0.0439
12 | usp_38_diff_out_17_125_218 (protein) SDEELKKEIERLLEEAERLLEEAEKALEEGAPFEEIRKLLDEAADALGQAAVKLRELREKSEDPAQAAKFIKEATERANELIDRYTELATRAFLREAEAA | 0.0443
13 | usp_38_diff_out_17_125_214 (protein) DFEELVKKIEELLAEAEKLVKEAKKLLEEGAPPAEVRAALDKARDALGALAKALRELRRTSKDKAQAAKVIKEANEKADKLIDELTKLETEVFLREADAA | -0.149
14 | usp_38_diff_out_17_125_213 (protein) AEAALIAEIEALLAEATAKVKEAEALLKAGAPTEEVLKALDAARDALGALAVALERLRRESADRAQAAAVIKAATAEADKLIDRLTELETEAFLRQAEEA | 0.41
15 | usp_38_diff_out_16_37_206 (protein) AEKLLAEFKAFVEEIIERARRLAEEARRLAEEGAPIEEIERVLRELEELLDELVERTTEVLEKVPEHADEILAEYDRAATEIAEAGAEIRKALRERKEKE | -0.0578
16 | usp_38_diff_out_16_37_204 (protein) GEELLKEYKEFVEKVIKEAKKLAEEAKKLAKAGADLAEIRAIQEKLNELLDELVERTTEVLEKVPEHAEEILEEYDKAATEIAKAGAEIRAELRKAKAAA | -0.535
